Drawing on PubChem BioAssay (EPA / NIEHS), this text covers outcome and AC50 for 27 compounds.

One may read the AC50 as the concentration at which the activity in the assay is half-maximal.

Inconclusive results are not listed. Activity calls are given as the source filed them. The calls were made as follows: active = hit-call score of the fitted dose curve at least 0.9, where 1 is the maximum; inconclusive = response in the unintended direction; inactive = score below 0.9.

Experiment [1] is described as follows: ACEA_AR_agonist_AUC_viability: ACEA Biosciences xCELLigence Real-Time Cell Analysis on Androgen Receptor Agonism for Viability (AID 2283775).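 As to AC50: viability read 80 hours after compound addition.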 The essentials: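 22Rv1 cells; impedance growth kinetics; 8-pt 1:4 dilutions from 100 uM top final, ≤0.5% DMSO; n = 2; 80 h read; AUC viability, loss-of-signal vs DMSO.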
Experiment [2] can be described thus: STM_H9_NormalizedViability: Cytotoxicity Assessment at 120 hours in the Stemina devTOX quickPredict H9 human embryonic stem cell (hESC)-based Assay (AID 2283784). The essentials:
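Viability endpoint: background-corrected CellTiter-Fluor RFU expressed relative to the 0.1% DMSO mean on each plate. Undifferentiated H9 cells were treated with daily re-dosing and media change, and loss of signal was fitted.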

A short description of experiment [3]: ACEA_ER_AUC_viability: ACEA Biosciences xCELLigence Real-Time Cell Analysis on Estrogen Receptor Agonism for Viability (AID 2283782).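 Also: hit means loss of impedance signal meaning reduced cell growth or viability.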 In short, it runs like this: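 Viability endpoint: reduced impedance area under the curve relative to DMSO, recorded by real-time electrode sensing over ~80 h of continuous exposure. Duplicate plates of T47D in hormone-depleted medium; eight concentrations, 1:4 dilutions, 100 uM maximum.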

The target in experiment [4] is AR (gene 367) (UniProt P10275). The experiment in a line: ACEA_AR_agonist_80hr: ACEA Biosciences xCELLigence Real-Time Cell Analysis on Androgen Receptor Agonism for Proliferation (AID 2283783).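 Also: hits increase impedance growth signal above DMSO baseline.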 In short, it runs like this:
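Eight concentrations, 1:4 serial dilution from a 100 uM final top, in biological duplicate. Impedance-based real-time growth of 22Rv1 cells after overnight baseline, recorded hourly and read at 80 hours. Controls: testosterone, MG132, assay media.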

Experiment [5] has as its target AR (gene 367) (UniProt P10275). The experiment in a line: ACEA_AR_antagonist_80hr: ACEA Biosciences xCELLigence Real-Time Cell Analysis on Androgen Receptor Antagonism for Proliferation (AID 2283787).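 Also: 22Rv1 human prostate cancer cells with growth followed by electrical impedance; hits lower the impedance growth signal relative to DMSO.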 In short, it runs like this: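 Impedance-based real-time growth of 22Rv1 prostate cells, read 80 h after dosing. Eight concentrations, 1:4 series, top 100 uM final (0.5% DMSO), n = 2; signal decrease scored against DMSO.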

Experiment [6] in a line: ACEA_AR_antagonist_AUC_viability: ACEA Biosciences xCELLigence Real-Time Cell Analysis on Androgen Receptor Antagonism for Viability (AID 2283776).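 Also: 22Rv1 human prostate cancer cells growing on impedance electrode plates; area under impedance growth curve at 80 h after dosing as viability; hits lower the growth signal relative to DMSO meaning cytotoxicity.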 The essentials: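 Real-time electrical impedance tracks 22Rv1 proliferation after continuous compound exposure (top 100 uM final, 1:4 steps, 8 concentrations). The 80 h area-under-curve serves as the cytotoxicity readout relative to DMSO.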

AR (gene 367), sequence (P10275 whole entry, looked up): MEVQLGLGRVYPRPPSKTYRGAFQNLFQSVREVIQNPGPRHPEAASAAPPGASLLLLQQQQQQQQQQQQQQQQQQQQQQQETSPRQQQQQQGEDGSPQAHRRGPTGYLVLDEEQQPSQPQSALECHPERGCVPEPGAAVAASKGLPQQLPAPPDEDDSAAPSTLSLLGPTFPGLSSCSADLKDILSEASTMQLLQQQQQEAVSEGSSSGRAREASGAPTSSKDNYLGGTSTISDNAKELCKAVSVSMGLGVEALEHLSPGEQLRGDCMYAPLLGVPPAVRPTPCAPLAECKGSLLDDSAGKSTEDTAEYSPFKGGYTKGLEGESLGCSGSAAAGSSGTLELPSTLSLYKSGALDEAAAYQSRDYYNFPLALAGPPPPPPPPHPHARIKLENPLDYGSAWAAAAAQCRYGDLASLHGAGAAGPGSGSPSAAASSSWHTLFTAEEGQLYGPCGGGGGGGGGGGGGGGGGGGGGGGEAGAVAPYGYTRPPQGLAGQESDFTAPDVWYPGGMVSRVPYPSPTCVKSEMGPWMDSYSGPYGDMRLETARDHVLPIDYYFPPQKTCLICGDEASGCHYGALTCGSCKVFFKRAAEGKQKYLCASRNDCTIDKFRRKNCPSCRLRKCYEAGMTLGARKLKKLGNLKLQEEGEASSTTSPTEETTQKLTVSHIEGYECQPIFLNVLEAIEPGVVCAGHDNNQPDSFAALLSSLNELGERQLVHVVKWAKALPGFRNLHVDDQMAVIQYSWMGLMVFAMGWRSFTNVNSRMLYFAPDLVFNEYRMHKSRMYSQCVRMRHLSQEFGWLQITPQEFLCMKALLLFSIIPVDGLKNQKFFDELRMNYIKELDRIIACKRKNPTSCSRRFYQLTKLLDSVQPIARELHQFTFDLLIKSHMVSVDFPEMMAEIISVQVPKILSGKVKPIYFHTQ

As for `OCCCBr`, the result in experiment [1] and in experiment [2] was inactive.
Take `Clc1ccc(Cl)c(Cl)c1`: in experiment [2], the result was inactive.
`COC(=O)Nc1nc2ccccc2[nH]1`: the figures for the half-maximal activity concentration (AC50) (in experiment [1]; in experiment [3]; with AR (gene 367) [5]) were 50 µM (active), 16.5 µM (active) and 19.6 µM (active), respectively. Also, the call (with AR (gene 367) [4]; in experiment [2]) was inactive.
On to `COC(=O)c1ccccc1N`, for which the call in experiment [3] was inactive.
Regarding `CC(C)(C)C(O)(CCc1ccc(Cl)cc1)Cn1cncn1` (configuration not stated), the figures for the AC50 in experiment [1], in experiment [3] and in experiment [2] were 87 µM (active), 69.2 µM (active) and 78.7 µM (active), respectively.
For `O=P(OCCCl)(OCCCl)OCCCl`, the outcome in experiment [3] and in experiment [2] was inactive.
On to `O=C(N[C@H](c1ccccc1)[C@@H]1CN2CCC1CC2)c1c(Cl)ccc(C(F)(F)F)c1Cl`, for which the AC50 is 62.8 µM (active) in experiment [1] and 61.2 µM (active) in experiment [3].
In the case of `Cc1ccc(N)cc1`, the result in experiment [1] was inactive. The AC50 in experiment [2] was 40.9 µM (active).
In the case of `OCCOCCO`, the outcome in experiment [6] was inactive.
As to `CCCCCCCCOC(=O)c1ccc(C(=O)OCCCCCCCC)c(C(=O)OCCCCCCCC)c1`, the compound was called inactive in experiment [1] and in experiment [3].
`c1ccc(NNc2ccccc2)cc1`: the compound was classed as inactive in experiment [3].
With `O=C(Oc1ccc(Br)cc1)N1CCN2CCC1CC2`, the AC50 in experiment [1] was 72.1 µM (active). Besides, in experiment [3], the result was inactive.
As for `CCCCC(CC)COC(=O)c1ccc(C(=O)OCC(CC)CCCC)c(C(=O)OCC(CC)CCCC)c1` (configuration not stated), the call in the experiment with AR (gene 367) [4] was inactive.
On to `O=C1CCCO1`, for which the compound was called inactive (in experiment [1]; in experiment [2]; in the experiment with AR (gene 367) [5]).
For `CO[C@@H]1[C@H](OC(=O)NC(=O)CCl)CC[C@]2(CO2)[C@H]1[C@@]1(C)O[C@@H]1CC=C(C)C`, the AC50 in experiment [1] is 0.00152 µM (active); in experiment [2], 0.0978 µM (active); with AR (gene 367) [5] it was 12.6 µM (active).
On to `Nc1cc(Cl)cc(C(=O)O)c1Cl`, for which the call in experiment [1] and in experiment [3] was inactive.
As to `O=C(O)C1C2CCC(O2)C1C(=O)O` (configuration not stated), in experiment [3], the AC50 was 21.9 µM (active).
With `Brc1ccc(Oc2ccccc2)cc1`, the call in experiment [1], in experiment [3] and in experiment [2] was inactive.
`Cc1ccc(N)c(N)c1`: the half-maximal activity concentration (AC50) in experiment [3] is 6.06 µM (active); in experiment [2], 26.9 µM (active).
For the compound `CCCCCCCCn1sccc1=O`, the AC50 is 18.5 µM (active) in experiment [1], 11.8 µM (active) in experiment [3] and 47.7 µM (active) in experiment [2].
On to `O=[N+]([O-])c1ccc(Oc2ccc(Cl)cc2Cl)cc1`, for which the concentration at half-maximal activity (AC50) is 84.9 µM (active) in experiment [1] and 77 µM (active) in experiment [2].
As for `CCNS(=O)(=O)C(F)(F)C(F)(F)C(F)(F)C(F)(F)C(F)(F)C(F)(F)C(F)(F)C(F)(F)F`, the AC50 with AR (gene 367) [4] was 48.2 µM (active). The outcome with AR (gene 367) [5] was inactive.
In the case of `Nc1ccc(Oc2ccc(N)cc2)cc1`, the compound was called inactive in experiment [1]. Further, the AC50 in experiment [2] is 75.5 µM (active).
Regarding `C1=Cc2cccc3cccc1c23`, the compound was called inactive in experiment [6] and in experiment [3].
Take `CCOC(=O)[C@]1(c2ccccc2)Oc2ccccc2[C@@H]1N`: in experiment [1], the AC50 was 69.4 µM (active). For the same compound, in experiment [3], the call was inactive.
Consider `C=CCc1ccc2c(c1)OCO2`, for which the outcome in experiment [1] and in experiment [3] was inactive.
With `Cc1cccc(N)c1N`, the outcome in experiment [6] and in experiment [3] was inactive. Also, in experiment [2], the concentration at half-maximal activity (AC50) was 75.7 µM (active).
